SARS PLP yeast – inhibitors of SARS-CoV papain-like protease in yeast; S. cerevisiae expressing SARS-CoV PLpro, growth rescue; Potency, µM (series often up to 32.9 µM), usual class: activators; 330,000 compounds, 0.19% hits; AID 485353; note: nearly all actives have a fitted effect of over 55% in size
CHX counter – affects cycloheximide protein synthesis inhibition readout, counter-screen; cell reporter, cycloheximide protein synthesis inhibition counterscreen; max response, %; 300,000 compounds, 12% hits; in the data active = max response mostly above about 13%, no sharp cut-off; inactive = mostly below about 14%; note: read at 38.3 µM for the half of the compounds with a filed dose
Shiga toxin inh – blocks Shiga toxin action in Vero cells. 290,000 compounds, 9.2% hits. inhibition, % at 38.7 µM. Vero cells, Shiga toxin protein synthesis inhibition reporter. AID 2315; in the data active = inhibition mostly above about 28%, no sharp cut-off; inactive = mostly below about 43%
NS1 inh – inhibitors of influenza NS1 protein function; Potency, µM (doses to about 46.1 µM); 270,000 compounds, 0.4% hits; note: actives are rising curves; nearly all actives have a fitted effect of over 50% in size
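Compounds were scored for reversing the slow growth caused by influenza A NS1 in S. cerevisiae, measured by optical density at 600 nm. Assay medium contained 2% galactose at pH 6.0; NS1-free yeast of the same strain were the positive control.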
Large screens that a line does not name were inactive. Rows were chosen to be rich in hits. Some 12% of all compounds tested hit in one or more screens of this group. Unless noted, calls come from the whole dose curve.

Cc1cc(N=Nc2ccc(C)c(N=Nc3cc(C)c(N)cc3N)c2)c(N)cc1N	CHX counter 62, Shiga toxin inh 76
CC(C)CCOc1ncnc2c1sc1nc3c(cc12)CSC(C)(C)C3	CHX counter 15
Cn1c(=O)[nH]c(=O)c2c1nc1n2CCCN1Cc1ccccc1	none
O=C(OCn1nnc2ccccc2c1=O)c1ccc2c(=O)n3c(nc2c1)CCC3	none
O=C(Cn1cc(Cl)ccc1=O)c1ccc(Cl)cc1	CHX counter 16
COc1ccc(C(=O)NCCc2cc3ccc(C)c(C)c3[nH]c2=O)cc1OC	none (no result: NS1 inh)
CCCc1cnc(N2CCN(C(=S)NC)CC2)nc1	CHX counter 44, Shiga toxin inh 66
Nn1c(SCC(=O)Nc2ccc(N3CCOCC3)cc2)nnc1-c1cccc(F)c1	none (no result: CHX counter, Shiga toxin inh, NS1 inh)
CC1(C)CN(c2ccccc2)N(Cc2ccc(F)cc2)C1=O	none
N=C1c2ccccc2CN1NC(=O)CC12CC3CC(CC(C3)C1)C2	none
C/C(CC(=O)Nc1ccc(OCc2ccccc2)cc1)=N\NC(=O)C(=O)Nc1ccccc1C	CHX counter 26, Shiga toxin inh 65
COc1ccc(C)cc1NC(=O)N1CCCc2ccccc21	CHX counter 23, Shiga toxin inh 75
CC(=O)Nc1nc(-c2ccc(Cl)cc2)ns1	CHX counter 64, Shiga toxin inh active
COc1ccc(-c2nnc(SCC#CCO)o2)cc1OC	none
C=CCN1C(=O)c2ccc(C(=O)OCC(=O)N3CCN(c4ccccc4)CC3)cc2C1=O	none (no result: CHX counter, Shiga toxin inh, NS1 inh)
O=C(c1ccc(F)cc1)c1ccc(N2CCCCC2)cc1	CHX counter 61, Shiga toxin inh 97
Cc1ccc(C(=O)COC(=O)c2ccc(Br)o2)cc1C	CHX counter 40, Shiga toxin inh 63
N#CCNc1ccc([N+](=O)[O-])cc1C#N	none
CC1(C)OC(=O)C=C(CC2NS(=O)(=O)OC3CCCCC23)O1 (centres undefined)	none
O=C(Nc1nncs1)c1cc2c(s1)CCC2	CHX counter 21, Shiga toxin inh 30 (no result: NS1 inh)
OC(COc1ccc2c(c1)CCC2)Cn1cnc2ccccc21 (centres undefined)	Shiga toxin inh 74
O=C(Cc1ccsc1)N1CCN(S(=O)(=O)c2ccccc2F)CC1	none (no result: CHX counter, Shiga toxin inh, NS1 inh)
COC(=O)c1ccc(-c2nc3ccccc3[nH]2)cc1	CHX counter 63, Shiga toxin inh active
O=C(CCC1CCCN(C(=O)c2ccc3[nH]ccc3c2)C1)N1CCN(c2ccccn2)CC1 (centres undefined)	none
COc1cc(/C=C/C(=O)Nc2nnc(CC(C)(C)C)s2)cc(OC)c1OC	none
Cc1c(O)ccc(/C=N/Nc2ncccc2[N+](=O)[O-])c1O	CHX counter 32, Shiga toxin inh 141
COc1cc(/C=N/Nc2nn3cnnc3c3ccccc23)ccc1O	none
Cc1c(NC(=O)COc2ccc(C(C)C)cc2)c(=O)n(-c2ccccc2)n1C	none
Cc1ccccc1C(=O)Nc1ccc(C(=O)N/N=C/c2ccccn2)cc1	none
COc1cccc(C(=O)NNC(=S)NC2CCCCC2)c1	CHX counter 42, Shiga toxin inh 47
COc1cc(/C=C2\SC(=S)N(NC(=O)c3ccc(O)c(OC)c3)C2=O)ccc1O	CHX counter 21
Cc1ccc2c(CN3CCCCC3)cc(=O)oc2c1C	CHX counter 36.1
CN(Cc1ccccc1)C(=O)c1ccc(NC(=O)C2=CSCCO2)cc1	CHX counter 48.2, Shiga toxin inh 43.6
O=C(Cc1ccccc1[N+](=O)[O-])Nc1ccc2c(c1)OCO2	CHX counter 17
CC1Sc2ccc(S(=O)(=O)N3CCC(C(=O)NCCc4ccccc4)CC3)cc2NC1=O (centres undefined)	CHX counter 15
OCCC1CN(Cc2ccc3c(c2)CCO3)CCN1C1CCCC1 (centres undefined)	none
CC(C)(C)c1ccc(C(=O)NCCc2ccccc2)cc1	CHX counter 46, Shiga toxin inh 53
CCCCOc1ccc(C(=O)NC)cc1	none
O=C(Nc1ccccc1C(F)(F)F)c1cc2ncc(CCCl)cn2n1	CHX counter 23, Shiga toxin inh 77
CC(C)Cc1cc(C(=O)Nc2c(F)cc(F)cc2Br)no1	Shiga toxin inh 36.8
N/C(=N\OC(=O)c1cccc(Br)c1)c1ccncc1	CHX counter 35, Shiga toxin inh 83
CCOC(=O)C1CCN(C2CCN(C(=O)c3oc4c(C)c(C)ccc4c3C)CC2)CC1	CHX counter 19, Shiga toxin inh 82
COc1ccc(OC)c(C2CC(=O)N3CN(c4ccccc4)CSC3=C2C#N)c1 (centres undefined)	none
